Compound activity deposited in PubChem BioAssay by several laboratories.
CYP2C9 act – human CYP2C9 activators, primary screen, biochemical, luminescence; activation factor at 5 µM; recombinant CYP2C9, luciferin-H conversion; stronger effect = higher value; factor 1 = untreated enzyme, 0 = blocked; Cytochrome P450 2C9 (Homo sapiens), P11712; 96,000 compounds, 1.4% hits;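 active = activation factor of 2 or more for CYP2C9 at a 5 µM dose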;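 note: 0 = sulfaphenazole-blocked wells and 1 = vehicle-only wells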
PostGolgi ctrl – growth inhibition of yeast control strain, primary screen, counter-screen for post-Golgi transport modulator project | 98,000 compounds, 5% hits | inhibition, % at 10 µM | efflux-deficient yeast background strain, growth absorbance A615, 16 h
CYP2C9 inhib – blockers of cytochrome P450 2C9 activity – biochemical, luminescence, ADME assay, primary screen; P11712; CYP2C9 Supersomes, luciferin-H conversion; inhibition, % at 5 µM; 96,000 compounds, 20% hits;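 active = blocking of liver enzyme CYP2C9 beyond about 50% at 5 µM, limit read from the data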
CYP2C19 act – human CYP2C19 activators, primary screen, biochemical, luminescence | recombinant CYP2C19, luciferin-H EGE luminescence; stronger effect = higher value; 0 = fully inhibited enzyme, 1 = untreated enzyme | activation factor at 5 µM | 96,000 tested, under 10 active;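 active = activation factor of at least 2 at 5 µM in the primary screen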;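 note: 0 = wells with 2.5 mM tranylcypromine and 1 = vehicle-only wells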
Target sequence (P33261 whole entry, looked up): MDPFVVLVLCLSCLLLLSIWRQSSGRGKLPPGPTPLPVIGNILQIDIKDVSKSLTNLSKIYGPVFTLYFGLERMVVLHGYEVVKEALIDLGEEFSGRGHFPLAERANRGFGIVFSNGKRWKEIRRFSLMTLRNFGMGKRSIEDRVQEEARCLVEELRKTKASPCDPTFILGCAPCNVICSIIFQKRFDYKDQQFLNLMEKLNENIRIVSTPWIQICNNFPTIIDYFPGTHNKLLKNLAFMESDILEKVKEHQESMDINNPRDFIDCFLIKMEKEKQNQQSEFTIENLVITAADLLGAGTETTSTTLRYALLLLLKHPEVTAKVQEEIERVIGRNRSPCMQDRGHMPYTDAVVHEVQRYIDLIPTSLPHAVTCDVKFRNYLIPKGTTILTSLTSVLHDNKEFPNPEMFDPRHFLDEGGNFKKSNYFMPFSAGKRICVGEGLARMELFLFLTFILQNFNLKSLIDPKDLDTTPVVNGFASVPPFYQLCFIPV
CYP2C19 inhib – blockers of cytochrome P450 2C19 activity – biochemical, luminescence, ADME assay, primary screen; inhibition, % at 5 µM; P33261; 96,000 compounds, 21% hits; CYP2C19 Supersomes, luciferin-H EGE luminescence, 30 min;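 active = CYP2C19 inhibition above a set limit at 5 µM in the primary screen, cut at about 50% in these data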;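 note: plate controls were negative control wells for no effect and 2.5 mM tranylcypromine positive control for full effect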
PostGolgi yeast – phenotypic screen on post-Golgi transport, primary screen; post-Golgi transport phenotypic cell assay; inhibition, % at 10 µM; 98,000 compounds, 0.9% hits;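 note: yeast cells grown in 1536-well plates; yeast grown about 18 h at 30C before absorbance read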
Starred values were filed as active, the others as inactive; nt = no result shown. Hits are enriched below; roughly 32% of the tested compounds scored in any of these assays. Cut-off read from the data, not from the text of the source, unless noted: active = inhibition above about 30%; inactive = the rest.

SMILES	CYP2C9 act	PostGolgi ctrl	CYP2C9 inhib	CYP2C19 act	CYP2C19 inhib	PostGolgi yeast
c1ccc(-c2nnc(CSc3nncs3)o2)cc1	1	9	4	0.7	32	4
COCCSc1ccccc1C(=O)Nc1ccc2c(c1)OCCO2	0.9	-3	13	0.9	12	4
OCCSc1nc2ccccc2n1CCOc1ccccc1	0.2	6	78*	0.1	91*	-10
Cn1ncc2nc[nH]c(=O)c21	0.6	-2	41	0.5	50*	0
CC(c1ccccc1)n1cc(C(=O)NCc2ccncc2)nn1 (stereo not given)	0.2	2	81*	0.7	31	-2
CCOC(=O)N1CCN(c2c(NCCCN3CCCCCC3)c(=O)c2=O)CC1	1.1	9	-11	1.1	-10	-2
COc1ccc(C(=O)NCCc2nnc(SCc3nc4ccccc4c(=O)[nH]3)n2C)cc1	0.2	2	84*	1.1	-6	6
CCOC(=O)C1=C(C)NC(=O)C(C#N)C1c1ccco1 (stereo not given)	0.8	11	21	0.7	26	0
CC(C)n1c(=S)[nH]c2ccccc21	3*	-1	-202	0.7	29	-6
O=C(NCCSCc1ccc(Cl)cc1Cl)c1ccc(CN2CCOCC2)cc1	0.2	31*	81*	0.5	49	76*
NS(=O)(=O)c1ccc(CCNC(=O)C2Cc3ccccc3CN2C(=O)c2ccco2)cc1 (stereo not given)	0.8	2	23	0.9	14	-2
CCCCOC(=O)CSC1=C(C#N)C(c2ccccc2OCC)C(C#N)C(=O)N1 (stereo not given)	0.2	-3	79*	0.5	50	4
CCCCNC(=O)C1C2C=CC3(CN(Cc4ccc(C)cc4)C(=O)C13)O2 (stereo not given)	0.9	4	12	1.1	-5	5
CC(NC(=O)c1cc2ccccc2o1)c1cccs1 (stereo not given)	0.3	16	69*	0.2	82*	-6
CSc1nc(Sc2ccccc2)c2ccccc2n1	0.2	-1	85*	0.5	49	2
COc1cc(-c2nnc(SC/C=C/c3ccccc3)n2N)cc(OC)c1OC	0.9	20	7	0.9	14	6
Cc1ccc(C)c(NC(=O)CCn2nc(C)cc2C)c1	1.2	12	-16	0.9	11	-7
CCOc1ccc(S(=O)(=O)NN)cc1	1	2	1	0.8	16	10
COc1ccc(C(CNC(=O)c2cc(C)oc2C)N2CCOCC2)cc1 (stereo not given)	0.9	11	8	0.4	60*	8
Cc1cc(C)nc(N2CCN(c3nnnn3-c3ccccc3)CC2)n1	0.1	5	85*	0.6	45	-8
O=S(=O)(c1cccc(F)c1)N1CCN(Cc2ccc3c(c2)OCO3)CC1	0.1	4	86*	0.1	91*	-5
Cc1cccc(-n2nnc(C(=O)NCc3ccc4c(c3)OCO4)c2N)c1	0.8	9	17	0.7	28	-3
CCCc1cc2c(cc1NC(=O)c1ccccc1Cl)OCO2	0.5	2	49	0.1	94*	-8
CCOc1ccc2nc(-c3ccc(OC)c(OC)c3)cc(C(=O)O)c2c1	1.1	4	-12	1	-1	-1
CCOc1ccc(C2NC(=O)C(C#N)=C(S)N2c2ccc(C)cc2)cc1OC (stereo not given)	0.5	8	47	1	-1	0
SMILES	CYP2C9 act	PostGolgi ctrl	CYP2C9 inhib	CYP2C19 act	CYP2C19 inhib	PostGolgi yeast
COc1ccc(CCNC(=O)C2CCN(S(=O)(=O)c3cnc[nH]3)CC2)cc1OC	0.3	3	73*	0.8	21	4
Cc1onc(-c2ccccc2)c1C(=O)Nc1sc2c(c1C(N)=O)CCC2	0.6	37*	43	0.5	48	-3
COC(=O)C1=C(C)OC(N)=C(C#N)C1c1ccccc1F (stereo not given)	0.8	26	16	0.4	64*	18
CCOC(=O)N1CCC(Nc2c(Nc3ccc(C)c(C)c3)c(=O)c2=O)CC1	1	0	-2	1.1	-13	0
O=CNC1CCCc2c1[nH]c1ccc(Cl)cc21 (stereo not given)	0	9	99*	0.4	65*	3
COc1ccccc1C(=O)n1nc(-c2ccco2)nc1N	0.9	8	11	0.4	57*	4
CC1(C)C(=O)OC(c2cccs2)C2(CCCCC2)C1=O (stereo not given)	0.9	8	13	0.7	29	6
CCCS(=O)(=O)N1CCCC(C(=O)NCCN(CC)CC)C1 (stereo not given)	1.1	33*	-13	1.2	-17	5
COC(=O)CSc1nnc(-c2ccccc2OC)n1-c1ccc(C)cc1	0.8	4	20	0.8	22	3
CC(C#N)Sc1nc2ccccc2c(=O)n1-c1ccccc1 (stereo not given)	0.7	3	33	1	-5	0
O=C(NC1CCN(C(=S)NCc2ccco2)CC1)NC12CC3CC(CC(C3)C1)C2	1	27	2	0.8	18	-3
N#Cc1c(Nc2ccccc2)c(C=NCCN2CCOCC2)c[nH]c1=O	0.9	4	14	0.3	73*	2
Cc1cc(C)c(S(=O)(=O)c2ccccc2C)c(Oc2ccccc2)n1	0.4	30*	56*	0.3	69*	3
C(=C\c1ccccc1)/C=N/n1cnnc1	0.7	2	28	0.2	84*	3
Cc1ccc(NC(=O)C2C3C=CC4(CN(Cc5cccnc5)C(=O)C24)O3)cc1 (stereo not given)	0.9	-1	10	0.9	13	4
Cc1cccc(Cn2c(C(=O)OC(C)C)cc3c2ccn3C)c1	0.8	10	21	0.5	46	-3
COc1ccc(S(=O)(=O)N2CCC(C(=O)NCCc3ccc4c(c3)OCO4)CC2)cc1	2.1*	39*	-112	0.1	86*	1
O=C(CSc1nc2ccccc2o1)NC(=O)NCc1ccccc1	0.7	11	30	0.7	28	5
Cc1cc(C)nc(NC(=O)CN2C(=O)c3ccccc3C2=O)n1	1.2	2	-23	1.1	-6	6
CCOC(=O)CSc1nnc(CNC(=O)c2ccc(S(=O)(=O)N3CCCCC3)cc2)n1C	0.9	7	14	0.9	11	-10
